Values joined by “and” are separate entries in the source; they are usually repeats but may differ in a detail not shown here. Equal entries are not always repeated. In all, about 4,400 compounds went through this assay and about 390 (8.9%) showed an effect of 50% or more. The full list was thinned out, with strong results kept by preference.
What follows are molecules tested on Trypanosoma brucei (assay: DNDI: Inhibition of Human African Trypanosomiasis, SBRI 427, in vitro at 2 ug.mL-1).
Assay type: functional

Structure (SMILES)	% inhibition
Cc1cc(C)cc(Oc2ccc(/C(=N/O)NC3CC(C)CC(C)(C)C3)cn2)c1 (stereo not given)	14%
Clc1ccc(-c2nc(CN3CCN(Cc4ccccc4)CC3)co2)c(Cl)c1	12%
Cc1ccc(Oc2ncccc2/C(=N/O)NCC(C)C)c2c1CCC2	100%
CCC(NCc1coc(-c2ccc(Br)cc2)n1)c1ccccc1 (stereo not given)	-22% and -13%
Cc1ccc2cccc(Oc3cc(/C(=N/O)NC4CC(C)CC(C)(C)C4)ccn3)c2n1 (stereo not given)	10%
CCCCN(C)Cc1coc(-c2ccccc2)n1	6%
COc1ccc(-c2nc(Cn3ccnc3C(C)C)co2)cc1	29%
Cc1ccc(CNCc2coc(-c3ccccc3Br)n2)o1	3%
Cc1cc(Oc2ccc(/C(=N/O)N3CCN(c4ccc(F)cc4)CC3)cn2)cc(C(C)C)c1	3%
O/N=C(/c1cccnc1Oc1ccccc1F)N1CCOCC1	13%
Cc1cc(C)cc(Oc2ccc(/C(=N/O)n3cnc(C)c3)cn2)c1	1%
N/C(=N\O)c1cccnc1OCC1CCCCC1	13%
Cc1cc(C)cc(Oc2nc(C)ccc2/C(=N/O)NC2CC(C)CC(C)(C)C2)c1 (stereo not given)	-4%
CC(NCc1coc(-c2cccc3ccccc23)n1)C1CCCCC1 (stereo not given)	87% and 90%
CCOc1ccc(-c2nc(CN(C)CC#N)co2)cc1	4%
O/N=C(\NC1CCc2ccccc21)c1ccc(Oc2ccc(Cl)cc2)nc1 (stereo not given)	-11%
Cc1ccccc1CN/C(=N\O)c1cccnc1Oc1cccc(C)c1C	85%
Cc1cccc(-c2nc(CNCCCn3ccnc3)co2)c1	-8%
C=CCN(Cc1coc(-c2cccc(OC)c2)n1)c1ccccc1	35%
COCC(C)N/C(=N\O)c1ccnc(Oc2cccc(F)c2)c1 (stereo not given)	8%
CCCN/C(=N\O)c1ccc(C)nc1Oc1ccc(C)cc1OC	22%
COCCN(Cc1coc(-c2ccccc2C)n1)C(C)(C)C	2%
CC(C)(C)c1ccc(-c2nc(CNC3CCN(Cc4ccccc4)C3)co2)cc1 (stereo not given)	55%
CSc1ccc(Oc2cc(/C(=N/O)NC3CCCCC3)ccn2)cc1	21%

Structure (SMILES)	% inhibition
CC(C)c1nccn1Cc1coc(-c2ccc(Cl)cc2Cl)n1	-20%
CC1CCCN1/C(=N\O)c1ccc(Oc2ccc3oc4ccccc4c3c2)nc1 (stereo not given)	-6%
COc1cccc(CN/C(=N\O)c2cccnc2OCC2CCCCC2)c1	71%
CCC(CC)N/C(=N\O)c1ccc(C)nc1Oc1ccc(SC)cc1	99%
CC(NCc1coc(-c2ccccc2Br)n1)c1cccc2ccccc12 (stereo not given)	9% and -3%
CSc1ccc(Oc2cc(/C(N)=N/O)ccn2)cc1	21%
O/N=C(/c1cccnc1Oc1ccccc1Cl)N1CCN(C2CCCC2)CC1	-2%
CC1CCCCN1CCCNCc1coc(-c2ccc(F)cc2)n1 (stereo not given)	72%
Cc1cc(Oc2ccc(/C(=N/O)N3CCCC3C)cn2)cc(C(C)C)c1 (stereo not given)	93%
CCOc1ccccc1-c1nc(CNC23C[C@H]4C[C@@H](C2)C[C@@H](C3)C4)co1	9%
CCC(CC)N/C(=N\O)c1ccc(C)nc1Oc1ccc(F)c(Cl)c1	100%
FC(F)(F)c1cccc(N2CCN(Cc3coc(-c4cccc5ccccc45)n3)CC2)c1	6%
CSCCN/C(=N\O)c1cccnc1Oc1cccc2ccccc12	11%
COC(=O)C1CCN(/C(=N\O)c2cccnc2OCC(C)C)CC1	5%
CCN(Cc1coc(-c2ccccc2Cl)n1)c1cccc2ccccc12	-6%
CCC(C)(C)N/C(=N\O)c1ccc(Oc2cc(C)cc(C)c2)nc1	95%
COc1cc(C)ccc1Oc1ncccc1/C(=N/O)NCc1ccccn1	-7%
Cc1ccc(Oc2cc(/C(=N/O)N3CC(C)CC(C)C3)ccn2)c(C)c1 (stereo not given)	22%
Cc1ccc(/C(=N/O)N2C(C)CCCC2C)c(Oc2cccc(F)c2)n1 (stereo not given)	15%
CN(C)CCN(C)Cc1coc(-c2ccc(O)cc2)n1	7%
COc1cc(C)ccc1Oc1nc(C)ccc1/C(=N/O)NCC1CCCCC1	0%
CC1CCCN1Cc1coc(-c2cccc3ccccc23)n1 (stereo not given)	39%
c1ccc(CN2CCC(NCc3coc(-c4cccc5ccccc45)n3)C2)cc1 (stereo not given)	14%
COc1ccc(-c2nc(CNC3CCN(Cc4ccccc4)CC3)co2)cc1	97%

Structure (SMILES)	% inhibition
CCN1CCN(Cc2coc(-c3ccc(C(F)(F)F)cc3)n2)CC1	10%
CCOc1ccc(-c2nc(CN3CCN(C(=O)c4ccco4)CC3)co2)cc1	0%
CN(/C(=N\O)c1ccnc(Oc2cccc3c2CCCC3)c1)C1CCCCC1	14%
CSCCN/C(=N\O)c1ccc(C)nc1Oc1cccc(F)c1	12%
Cc1ccc(/C(=N/O)N2CCCCCC2)c(Oc2cccc(C(C)C)c2)n1	14%
CSc1ccc(Oc2cc(/C(=N/O)N3CC(C)CC(C)C3)ccn2)cc1 (stereo not given)	18%
Cc1ccccc1NCc1coc(-c2ccccc2F)n1	-5%
CC(C)COc1ncccc1/C(=N/O)NC1CCCC1	97%
CN(Cc1coc(-c2ccc(Cl)cc2Cl)n1)Cc1ccco1	11%
CCCN(CC1CC1)/C(=N\O)c1cccnc1Oc1ccccc1OC	24%
Cc1ccc(/C(=N/O)N2CCC(N(C)C)C2)c(Oc2ccc3ccccc3c2)n1 (stereo not given)	20%
Fc1ccc(-c2nc(Cn3ncc4c3CCCC4)co2)cc1	1%
Clc1cccc(N2CCN(Cc3coc(-c4ccco4)n3)CC2)c1	10%
Cc1ccccc1-c1nc(CNC2CCCCCC2)co1	61%
c1ccc2c(-c3nc(CNCCN4CCOCC4)co3)cccc2c1	7%
O/N=C(\NCc1c(F)cccc1F)c1ccc(Oc2cccc3c2CCCC3)nc1	15%
COc1ccc(Oc2ncccc2/C(=N/O)NC2CCC2)cc1	98%
Cc1cccc(-c2nc(Cn3ccnc3)co2)c1	15%
CC1CCCCN1CCCNCc1coc(-c2ccco2)n1 (stereo not given)	23%
CCOc1ccc(-c2nc(Cn3ccnc3C(C)C)co2)cc1	10%
C1=C(CCNCc2coc(-c3cccs3)n2)CCCC1	-10%
Cc1ccc(CN/C(=N\O)c2cccnc2Oc2ccc3ccccc3c2)o1	19%

Reference: ChEMBL document CHEMBL1857833, “Screening and optimization of specific chemical series against human African Trypanosomiasis (HAT)”
